Pf Dd2 inh: qHTS Primary assay for Inhibitors of Plasmodium falciparum Dd2 growth in vitro | Potency, µM (titrated, usually from 28.9 µM), inactives show top-dose activity, negative = inhibition, actives largely listed as inhibitors | hit rate 4.3% among 120,000 | P. falciparum Dd2 growth, SYBR Green, 72 h; active means well fitted inhibition curve with a large enough effect;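 further: plate controls were DMSO vehicle for no effect and reference drug for full effect; nearly all actives have a fitted effect of over 65% in size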
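Infected erythrocytes (Dd2, 0.3% parasitemia, 2.5% hematocrit final) are added to compound in RPMI-1640/Albumax II medium, grown 72 h at 37C in low oxygen, then lysed with saponin/Triton-X containing SYBR Green and read by fluorescence.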
* = called active by the depositor; [ ] = remark or other dose. This is one part of a sample in which hits are shown more often than they occur. Potency means the concentration at half of the fitted maximal effect.

CCOc1ccccc1NC(=O)c1sc2nc3c(cc2c1N)CN(Cc1ccccc1)CC3 was read as Pf Dd2 inh 10µM*.
Screening CN(C)c1ccc(CN2CC(Oc3ccc(F)cc3F)C2)cc1 returned Pf Dd2 inh -16.5%.
O=C(C1CCCC1)N1CCC(n2cnnc2C2CC2)CC1 was read as Pf Dd2 inh -2.6%.
For O=C(c1ccco1)N1CCN(C(=O)C2NCCc3[nH]cnc32)CC1 (stereo not drawn) the results were Pf Dd2 inh 21.1%.
For O=C(Nc1c(C(=O)N2CCN(c3ccccc3F)CC2)oc2ccccc12)c1ccco1 the results were Pf Dd2 inh 4.0%.
CCn1cc(-c2ccc(OC)cc2)cc1C(=O)O was read as Pf Dd2 inh inactive.
`Cc1ccc(C(=O)N2CCCC(N)CC2)cc1N1CCNC1=O` (stereo not drawn) gave Pf Dd2 inh -11.5%.
For CC(=O)Nc1ccc(CN2CCc3nc(C4CC4)nc(-c4ccc(O)cc4)c3CC2)cc1 the results were Pf Dd2 inh inactive.
`CCn1nc(C)c(-c2cc(C(=O)N3CCC(CCOc4ccccc4)C3)no2)c1C` (stereo not drawn) gave Pf Dd2 inh inactive.
For Cc1ccc(NC(=O)N2CCC3(CC2)SCC(=O)N3Cc2ccccc2)cc1 the results were Pf Dd2 inh inactive.
For O=C(CCc1nc(-c2cccs2)no1)Nc1ccc([N+](=O)[O-])cc1 the results were Pf Dd2 inh 11.2µM*.
Screening c1csc(-c2nc3ccccn3c2Nc2ccc3c(c2)OCCO3)c1 returned Pf Dd2 inh 17.2%.
COc1ccc(NC(=O)c2c(C)oc3ccc(O)c(CN4CCN(Cc5ccccc5)CC4)c23)cc1 was read as Pf Dd2 inh 1.26µM*.
Screening O=C(NCc1cccnc1)C1CCC(=O)N(CCCN2CCCC2=O)C1 (stereo not drawn) returned Pf Dd2 inh -1.4%.
Screening O=c1[nH]c(C2CCN(Cc3ccccc3)CC2)nn1Cc1ccccc1 returned Pf Dd2 inh 17.7%.
Cn1ccnc1CNC(=O)C[C@@H]1C[C@H]2O[C@H](CNCc3cnccc3Cl)[C@@H](O)[C@H]2O1 was read as Pf Dd2 inh 0.4%.
`O=C(Cc1cccc(Cl)c1)N1CCC(Oc2ncccc2C(=O)N2CCCCC2)C1` (stereo not drawn) gave Pf Dd2 inh 7.94µM*.
Screening O=C1NCCCCCN(C(=O)Cc2cccc(F)c2)[C@@H]2CCCC[C@H]12 returned Pf Dd2 inh inactive.
`COc1ccc(C(=O)N2CCc3nc(C4CC4)nc(-c4ccc(Cl)cc4)c3CC2)cc1` gave Pf Dd2 inh 10µM*.
`CCc1ccc(C2CC(C(=O)NC(C)c3ccccc3)CN(C(=O)c3ccoc3)C2)cc1` (stereo not drawn) gave Pf Dd2 inh inactive.
Screening CCCCc1ccc(-n2cc(CN3CCN(C(C)=O)CC(O)C3)cn2)cc1 (stereo not drawn) returned Pf Dd2 inh 7.1%.
For Cc1ccc(-c2nnc(Nc3ccc(O)cc3)c3ccccc23)cc1S(=O)(=O)NCC1CCCO1 (stereo not drawn) the results were Pf Dd2 inh 5.01µM*.
CCOCCN1C(=O)COC[C@@H]1[C@H](O)c1ccc(NC(=O)C2CC2)cc1 was read as Pf Dd2 inh -15.8%[44.1 µM].
`Cc1cc(F)ccc1OC1CN(Cc2ccc(C#N)cc2)C1` gave Pf Dd2 inh inactive.
`c1ccc(Cc2nnc([C@H]3CCN(C4CCCCC4)C3)o2)cc1` gave Pf Dd2 inh -6.8%[44.1 µM].
CN(CC(O)COc1cccc(CNCCc2ccc(F)cc2)c1)C1CCCCC1 (stereo not drawn) was read as Pf Dd2 inh 3.98µM*.
`CCCCC(=O)N1CCN(C2CCN(CCC(C)C)C2=O)CC1` (stereo not drawn) gave Pf Dd2 inh inactive.
`O=C(NCc1csc(-c2cnccn2)n1)[C@H]1CCC[C@H](O)C1` gave Pf Dd2 inh -10.8%.
For COc1ccc(CC(=O)NCc2ccc3c(c2)CCN3C(=O)c2cccc(C)c2)cc1 the results were Pf Dd2 inh inactive.
For CCC(CC)NC(=O)CCc1nc(C2CCCN2C(=O)NC(C)C)no1 (stereo not drawn) the results were Pf Dd2 inh inactive.
Screening CCC(=O)N1CCCC(c2nc(C(C)C)no2)CCNC(=O)CC1 (stereo not drawn) returned Pf Dd2 inh -1.6%.
For CC(C)Oc1cccc(-c2nc(C(=O)NCc3ccccc3)cs2)c1 the results were Pf Dd2 inh -20.2%.
For Cc1ccc(CNC(=O)c2ccc3c(c2)N(C)C2CCCN2C3=O)cc1 (stereo not drawn) the results were Pf Dd2 inh inactive.
Screening Cc1ccccc1OCC(=O)Nc1ccc(-c2nc3ccccc3o2)cc1 returned Pf Dd2 inh inactive.
`O=C(CCc1cc2n(n1)CCNC2)NCc1nc2ccc(Cl)cc2[nH]1` gave Pf Dd2 inh -0.8%.
CCc1nn(-c2ccc(OC)cc2)c(Oc2ccccc2F)c1CCC(=O)NCCOC was read as Pf Dd2 inh inactive.
`O=C(c1ccc2c(c1)N(Cc1ccc(F)cc1)C(=O)c1ccccc1S2(=O)=O)N1CCCC1` gave Pf Dd2 inh -10.1%.
Screening COc1ccccc1C(=O)Nc1cc2c(cc1N1CCCC1)n(C)c(=O)c(=O)n2C returned Pf Dd2 inh -1.8%.
Screening CCNC(=O)[C@@H]1C[C@H](NC(=O)c2ccc[nH]2)CN1C(=O)CCn1cnnn1 returned Pf Dd2 inh -1.6%.
Cc1onc(C(=O)N2CCCC(Cc3nncn3Cc3ccccc3)C2)c1Cn1cc(Cl)cn1 (stereo not drawn) was read as Pf Dd2 inh inactive.
Screening COc1ccc(-c2cnnn2-c2ccc(NC(=O)c3ccccc3OC)cc2)cc1 returned Pf Dd2 inh 27.5%.
For CS(=O)(=O)c1ccc(CN2C[C@@H]3OCC(=O)N(c4ccccc4)[C@@H]3C2)cc1 the results were Pf Dd2 inh inactive.
For COc1cccc(N2C(=O)NC(=NC3CCCCC3)C23CCN(Cc2ccc(F)cc2)C3)c1 (stereo not drawn) the results were Pf Dd2 inh -1.1%.
For Cc1cc2nc3n(c(=O)c2n1CC(=O)Nc1ccc2c(c1)OCCO2)CCCCC3 the results were Pf Dd2 inh -7.3%.
CCN(C(=O)Cc1nc(-c2ccc(OC)cc2)no1)c1cccc(Cl)c1 was read as Pf Dd2 inh -29.2%.
`O=C(c1cscn1)N1CCC2(CC1)CN(c1ccncn1)CC2CO` (stereo not drawn) gave Pf Dd2 inh 25.0%.
CN(Cc1cccnc1)c1nc2c(c(=O)[nH]1)CCN(Cc1ccc3[nH]ccc3c1)CC2 was read as Pf Dd2 inh 40.3%[5.79 µM].
Screening O=C(c1cnn2ccccc12)N1CCC(Cc2cccc(CO)c2)C1 (stereo not drawn) returned Pf Dd2 inh -25.8%.
`COC1CCOC2(CCN(C(=O)Cn3c(=O)oc4ccccc43)CC2)C1` (stereo not drawn) gave Pf Dd2 inh 31.1%.
COc1ccc(NCc2cccn2-c2nnc(N3CCC(C)CC3)s2)c(OC)c1 was read as Pf Dd2 inh 11.2µM*.
CC1(c2cccnc2)N(Cc2ccccc2)C(=O)OC12CCN(C(=O)C1CCC1)CC2 (stereo not drawn) was read as Pf Dd2 inh -17.4%[44.1 µM].
CCOC(=O)N1CCc2c(sc3c2c(=O)n(-c2ccc(CC)cc2)c(=O)n3CC(=O)c2ccc(F)cc2)C1 was read as Pf Dd2 inh 7.94µM*.
CC(C)c1nnc(C2CN(C(=O)C3CCCC3)CC23CCOCC3)o1 (stereo not drawn) was read as Pf Dd2 inh 21.6%.

Screens (PubChem)
